In ChEMBL document CHEMBL3988442, “University of Dundee, Small-Polar-MMV Screening Library” (2021):

Assays:
[1] = target: T1, Aspartate--tRNA(Asp/Asn) ligase (Mycobacterium tuberculosis (strain ATCC 25618 / H37Rv)) (UniProt P9WFW3); test: Assay for Asp RNA synthetase-1 from Mycobacterium tuberculosis; type: functional; design: scale not given: direction of the effect not stated beside the values; details: 30 µM; further: in the data most compounds retested in dose-response had high values
T1 sequence (whole entry): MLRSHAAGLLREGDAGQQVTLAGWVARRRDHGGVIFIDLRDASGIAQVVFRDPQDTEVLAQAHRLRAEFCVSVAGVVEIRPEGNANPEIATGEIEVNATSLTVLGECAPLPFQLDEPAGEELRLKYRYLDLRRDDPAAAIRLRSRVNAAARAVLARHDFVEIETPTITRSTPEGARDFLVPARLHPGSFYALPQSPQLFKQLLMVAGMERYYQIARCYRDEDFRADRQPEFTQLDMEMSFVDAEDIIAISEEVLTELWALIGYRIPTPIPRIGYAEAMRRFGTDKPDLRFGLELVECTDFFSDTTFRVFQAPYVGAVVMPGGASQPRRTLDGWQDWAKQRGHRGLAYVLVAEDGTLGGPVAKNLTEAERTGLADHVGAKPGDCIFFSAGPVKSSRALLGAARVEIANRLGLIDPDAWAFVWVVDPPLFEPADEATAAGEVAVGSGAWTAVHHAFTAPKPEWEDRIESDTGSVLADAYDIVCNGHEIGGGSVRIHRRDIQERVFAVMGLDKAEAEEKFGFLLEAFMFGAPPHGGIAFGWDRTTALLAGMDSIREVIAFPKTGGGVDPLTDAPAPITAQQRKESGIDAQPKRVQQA

[2] = target: Shiga toxin 2 (Escherichia coli O157:H7) (UniProt P09385+P09386); test: E. coli 0.157:H7 Shiga Toxin SOP - stx2 screening assay; type: functional; design: scale not given: direction of the effect not stated beside the values; details: 30 µM

| Compound | Percent Effect [1] [%] | Percent Effect [2] [%] |
| --- | --- | --- |
| O=C(NCCN1CCCCCC1=O)c1ccn(-c2ccc(F)cc2)n1 | 3.8 | 14.8 |
| CCc1noc(CN(C)Cc2ccc(N3CCCCC3)cc2)n1 | -2.17 | -19.3 |
| COc1c(CNC2CCCc3ccccc32)c(C)nn1C (stereo not drawn) | -1 | 13.6 |
| Cc1cccc(CNCc2c(C)nn(C)c2N2CCOCC2)n1 | 3.77 | -0.864 |
| COCC1CCN(c2cc(C3CN(C)CCO3)nc(C)n2)CC1 (stereo not drawn) | -1.84 | -3.4 |
| OC(CN1CCN(Cc2ccc(F)c(F)c2)CC1)C1CC1 (stereo not drawn) | -4.54 | -0.879 |
| CCc1cc(N[C@H]2CC[C@H](O)CC2)n2nc(C)c(C)c2n1 | 1.45 | -12.4 |
| COCCCN1CCCN(C(C)C(=O)Nc2ccnn2C(C)C)CC1 (stereo not drawn) | -3.7 | 11.2 |
| NCCn1nc(C2CCN(Cc3ccc(Cl)c(Cl)c3)C2)c2nccnc21 (stereo not drawn) | -4 | -105 |
| Cc1nn(CC(=O)N2CCN(c3ccncc3)CC2)c(C)c1Cl | 0.15 | -36.1 |
| Cc1ccc(OCCNC(=O)C(C)n2cncn2)cc1 (stereo not drawn) | 4.54 | 4.25 |
| CC(NC(=O)N(C)Cc1ccsc1)c1ccc2c(c1)CCC(=O)N2 (stereo not drawn) | -2.72 | 29 |
| O=C(NCCC1CCCO1)c1ccccc1N1CCOCC1 (stereo not drawn) | -8.37 | -3.88 |
| Cc1nc2ccccc2nc1CN(C)CC1CCCN1c1cccnn1 (stereo not drawn) | 1.76 | 22.3 |
| COc1ccc(C(=O)N2CCCCC2c2nc(C)cs2)nn1 (stereo not drawn) | -4.46 | -31.3 |
| Cc1cccc(-c2ccc(C(=O)NCC(C)(C)C(N)=O)c(=O)[nH]2)c1 | 7.72 | -21.6 |
| O=C(CN1CCCC1Cn1cncn1)NC(C1CC1)C1CC1 (stereo not drawn) | 2.42 | -2.93 |
| CN(C)C(=O)CSc1nnc(CCNC(=O)OC(C)(C)C)o1 | 2.93 | -59.4 |
| CCc1cnc2c(c1Nc1ccc(OC)cc1)c(=O)n(C)c(=O)n2C | 0.831 | -12.8 |
